Assay results from PubChem BioAssay.
The source made the active and inactive calls.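 Rule for the calls, unless noted: active = compounds giving at least 50% inhibition in the cell-based MKP-3 phosphatase rescue imaging test; inactive = the rest.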

Assays:
[1] = inhibitors of mutant huntingtin aggregation, primary screen, imaging, exon1htt(103Q)mCFP cells, high-content imaging (AID 483;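 active = visual image review flags a hit and inhibition of aggregation exceeds 20%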;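 note: compound exposure lasted 3 days before fixation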;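 for nuclei count: percent of the per-plate median nuclei count of sample wells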); conditions: exon1htt(103Q)mCFP cell line, aggregate imaging, at 2 µM; inhibition of aggregation: stronger effect = higher value; nuclei count: measured here: cell count, toxicity
[2] = inhibitors of E-selectin induction by TNFa, primary screen, imaging, HUVEC, immunofluorescence, MLSMR starter and 10KST1 sets (AID 487;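 active = visually confirmed hit in the image check and inhibition above 20%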;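 for inhibition: signal is fraction of cell area covered by stained E-selectin grains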;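 for nuclei count: 100% = median nuclei count of all wells on the same plate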); conditions: HUVEC TNFalpha-induced E-selectin immunofluorescence imaging, at 2 µM; inhibition: stronger effect = higher value; nuclei count: measured here: cell number, toxicity
[3] = DUSP6 inhibitors restoring Erk phosphorylation by chemical complementation, primary imaging in DUSP6-transfected HeLa (AID 609); conditions: HeLa MKP-3 transfected, phospho-Erk imaging KS statistic, at 10 µM, cells stimulated with TPA for 15 min;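 for inhibition: phospho-Erk level distribution per well compared with pooled transfected vehicle control wells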
[4] = target: Dual specificity protein phosphatase 6 (Homo sapiens) (UniProt Q16828); assay: as above; conditions: HeLa MKP-3 transfected, phospho-Erk imaging KS statistic; at 10 µM; stronger effect = higher value; cells stimulated with TPA for 15 min
Dual specificity protein phosphatase 6 (Homo sapiens), sequence (Q16828 whole entry, looked up): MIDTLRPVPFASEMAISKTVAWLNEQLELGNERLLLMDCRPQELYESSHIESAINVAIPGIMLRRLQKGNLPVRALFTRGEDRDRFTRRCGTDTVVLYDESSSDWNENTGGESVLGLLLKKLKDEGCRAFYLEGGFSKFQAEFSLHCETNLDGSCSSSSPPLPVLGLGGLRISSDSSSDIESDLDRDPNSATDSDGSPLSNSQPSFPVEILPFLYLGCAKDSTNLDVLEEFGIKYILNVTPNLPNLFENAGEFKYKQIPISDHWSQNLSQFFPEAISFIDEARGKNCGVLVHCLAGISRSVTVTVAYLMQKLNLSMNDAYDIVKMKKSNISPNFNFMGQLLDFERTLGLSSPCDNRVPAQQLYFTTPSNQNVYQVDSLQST

[5] = target: Voltage-gated potassium channel subunit beta-2 (Rattus norvegicus) (UniProt P62483); assay: KvBeta enzyme negative modulators, primary screen, biochemical, NADPH fluorescence (AID 622;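 active = fluorescence slope higher than the sample average by over 3 SD, cut at about -0.22 in these data, passing the limit was not always enough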;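 note: slope of raw intensity against log time taken from 70 to 1610 s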); conditions: recombinant KvBeta, 4-cyanobenzaldehyde reduction, at 10 µM, stronger effect = higher value
Voltage-gated potassium channel subunit beta-2 (Rattus norvegicus), sequence (P62483 whole entry, looked up): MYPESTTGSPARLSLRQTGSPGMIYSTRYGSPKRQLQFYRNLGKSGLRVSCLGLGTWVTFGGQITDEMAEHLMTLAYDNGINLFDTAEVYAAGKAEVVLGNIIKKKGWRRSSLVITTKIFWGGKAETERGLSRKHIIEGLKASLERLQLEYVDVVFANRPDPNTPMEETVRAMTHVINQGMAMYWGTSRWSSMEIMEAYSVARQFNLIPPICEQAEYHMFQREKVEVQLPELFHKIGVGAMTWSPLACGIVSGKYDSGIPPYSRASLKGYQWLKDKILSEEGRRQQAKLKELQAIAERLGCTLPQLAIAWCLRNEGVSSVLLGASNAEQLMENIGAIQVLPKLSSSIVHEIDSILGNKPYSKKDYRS

[6] = target: Voltage-gated potassium channel subunit beta-2 (Rattus norvegicus) (UniProt P62483); assay: KvBeta positive modulators, primary screen, biochemical, NADPH fluorescence (AID 623;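 active = NADPH fluorescence slope more negative than the mean of all samples by about 3 SD, 99.7% confidence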;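 note: fluorescence intensity change per second fitted from 20 to 320 s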); conditions: Recombinant KvBeta, NADPH fluorescence decrease slope, 10 min; at 10 µM; stronger effect = lower value
[7] = target: Alpha-2C adrenergic receptor (Homo sapiens) (UniProt P18825); assay: modulators of alpha2C/GIRK thallium flux, primary screen, cell-based, HEK293 alpha2C/GIRK1/2 (AID 624;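 active = fluorescence slope after compound addition differing from the mean of all screened samples at 99.7% confidence, in either direction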;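 note: slope of fluorescence ratio to pre-addition baseline per second over 15 to 24 s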); conditions: thallium flux BTC fluorescence, at 10 µM, actives lie on both sides
Alpha-2C adrenergic receptor (Homo sapiens), sequence (P18825 whole entry, looked up): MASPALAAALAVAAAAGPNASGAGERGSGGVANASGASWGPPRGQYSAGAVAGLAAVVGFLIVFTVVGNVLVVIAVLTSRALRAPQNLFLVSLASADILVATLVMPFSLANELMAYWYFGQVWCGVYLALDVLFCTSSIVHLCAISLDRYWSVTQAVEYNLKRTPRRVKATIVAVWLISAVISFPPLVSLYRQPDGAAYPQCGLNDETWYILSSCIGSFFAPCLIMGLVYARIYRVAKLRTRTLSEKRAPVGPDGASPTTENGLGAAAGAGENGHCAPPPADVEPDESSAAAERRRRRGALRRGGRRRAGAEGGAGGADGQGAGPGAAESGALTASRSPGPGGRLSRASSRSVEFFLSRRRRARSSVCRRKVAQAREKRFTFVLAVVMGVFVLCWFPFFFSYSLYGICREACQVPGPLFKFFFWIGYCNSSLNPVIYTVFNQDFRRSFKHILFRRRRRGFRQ

[8] = inhibitors of larval lipid processing in zebrafish, primary screen, whole organism, PED6 fluorescence, gall bladder and intestine (AID 686;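 active = a full or partial loss of lipid-probe fluorescence in the fish gall bladder, intestine or both, judged by eye; inactive = no fluorescence loss, or compound toxic to the fish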;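 note: larvae 5 to 7 days old with five fish per well; signal comes from phospholipase A2 cleavage of quenched PED6 carried via bile; overnight exposure to compound and PED6 before scoring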); conditions: Zebrafish larvae PED6 lipid processing, fluorescence scoring; screened at 20 µM (by protocol)
[9] = inhibitors of Chlamydomonas gravitaxis, primary screen, whole organism, Chlamydomonas reinhardtii, WT vs cilia-less mutant, absorbance, 96-well (AID 463189;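 active = inhibition at or above 50% relative to wild type and mutant plate controls; inactive = inhibition below 50%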;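 note: 0% = wild type cc124 cells in DMSO and 100% = ciliumless bld1 mutant cells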); conditions: OD600 absorbance, 2 days, at 10 µM, stronger effect = higher value
[10] = inhibitors of Sendai virus-induced IRF3 signaling, primary screen, TLR/RLR signaling modifier project, cell-based, Sendai virus stimulus, luciferase, 10K MLSCN set (AID 602276;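 active = inhibition at or above 50% at 10 µM; inactive = inhibition below 50%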;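 note: firefly luciferase from ISG56 promoter only with Renilla not read in this screen; 0% = Sendai virus plus DMSO and 100% = medium plus DMSO without virus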); conditions: HEK293 RL24 IRF3 luciferase reporter, at 10 µM, stronger effect = higher value
[11] = inhibitors of poly I:C-induced TLR3 signaling, primary screen, cell-based, poly I:C stimulus, luciferase, 10K MLSCN set (AID 602277;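 active = inhibition of the reporter signal at or above 50%; inactive = inhibition below 50%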); conditions: HEK293-TLR3 RL24 IRF3 luciferase reporter, at 10 µM, stronger effect = higher value
[12] = target: Muscarinic acetylcholine receptor M4 (Homo sapiens) (UniProt P08173); assay: compounds altering M4/GIRK thallium flux, either direction, primary screen, M4 allosteric agonist project, cell-based, HEK293 M4/GIRK, BTC-AM (AID 625;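 active = fluorescence slope after compound addition differing from the mean of all tested samples at 99.7% confidence, mostly higher but some lower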;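 note: thallium influx through GIRK channels coupled to M4 in HEK293 cells with BTC-AM dye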); conditions: at 10 µM, actives lie on both sides
Muscarinic acetylcholine receptor M4 (Homo sapiens), sequence (P08173 whole entry, looked up): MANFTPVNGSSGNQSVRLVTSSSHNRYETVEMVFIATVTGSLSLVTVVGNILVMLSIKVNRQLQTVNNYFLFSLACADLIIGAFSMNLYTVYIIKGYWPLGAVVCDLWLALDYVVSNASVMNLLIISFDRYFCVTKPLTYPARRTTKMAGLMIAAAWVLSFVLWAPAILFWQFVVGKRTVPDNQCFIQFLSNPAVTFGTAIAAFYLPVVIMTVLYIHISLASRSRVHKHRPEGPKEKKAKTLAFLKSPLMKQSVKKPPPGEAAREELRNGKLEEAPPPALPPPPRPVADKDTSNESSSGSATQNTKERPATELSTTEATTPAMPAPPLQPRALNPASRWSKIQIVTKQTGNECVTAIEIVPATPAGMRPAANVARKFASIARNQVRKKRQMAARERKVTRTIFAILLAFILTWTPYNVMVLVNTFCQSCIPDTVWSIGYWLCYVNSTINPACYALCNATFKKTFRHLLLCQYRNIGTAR

[13] = measured here: cell density z-score
[14] = measured here: nuclear c-Myc green intensity z-score
[15] = measured here: nuclear pErk red intensity z-score, stronger effect = higher value

Compound	inhibition of aggregation [1]	nuclei count [1] [%]	inhibition [2]	nuclei count [2] [%]	z-score [3, 13]	z-score [3, 14]	z-score [3, 15]	inhibition [4]	fluorescence slope [5]	NADPH fluorescence slope [6]	slope [7]	outcome [8]	inhibition [9]	inhibition [10]	inhibition [11]	fluorescence slope [12]
Cc1cccc(Nc2ccccc2C(=O)O)c1C	-13.5% (inactive)	100	-91.2% (inactive)	118	-1.12	0.675	-0.849	19% (inactive)	-0.511 (inactive)	-5.8e-05 (inactive)	0.00454 (inactive)	inactive	25.5% (inactive)	8.41% (inactive)	14% (inactive)	–
CN1CC(=O)Nc2ccc(F)cc2C1=O	–	–	-12.8% (inactive)	108	-0.408	1.54	-1.19	7.48% (inactive)	-0.414 (inactive)	-5.5e-06 (inactive)	–	inactive	-6.78% (inactive)	–	–	0.0056 (inactive)
CC1(c2cnc(Nc3ccccc3)s2)CCC(=O)O1 (centres undefined)	–	–	-192% (inactive)	138	0.619	-0.905	-1.23	24.7% (inactive)	-0.359 (inactive)	1.9e-06 (inactive)	–	active; weak signal in gallbladder only	9.89% (inactive)	–	–	0.00609 (inactive)
CC1(C)CC(=O)C(C2=NC(C)(C)Cc3ccccc32)=C(O)C1	–	–	-46.3% (inactive)	99.8	-0.0371	0.246	-0.668	15.1% (inactive)	-0.435 (inactive)	3.9e-06 (inactive)	–	inactive	-9.43% (inactive)	–	–	0.00539 (inactive)
C=C(Br)CN1CCN(CC(=C)Br)CC1	–	–	-179% (inactive)	175	2.33	-0.834	-0.983	17% (inactive)	-0.428 (inactive)	-2.9e-05 (inactive)	–	inactive	5.24% (inactive)	–	–	0.00828 (inactive)
NC(=O)c1ccccc1OCCOCCOCCOc1ccccc1C(N)=O	–	–	-40% (inactive)	141	0.988	0.573	-0.494	3.66% (inactive)	-0.379 (inactive)	-3.2e-05 (inactive)	–	inactive	21.6% (inactive)	–	–	0.00555 (inactive)
O=C(Oc1oc(-c2ccco2)nc1C=Nc1ccccc1)c1ccoc1	–	–	-72% (inactive)	165	1.16	-0.161	0.106	15.1% (inactive)	-0.402 (inactive)	-4.5e-05 (inactive)	–	inactive	8.33% (inactive)	–	–	0.00635 (inactive)
CCC(NC(=O)Nc1nnc(C(F)(F)F)s1)(C(F)(F)F)C(F)(F)F	–	–	-242% (inactive)	141	0.851	-0.831	0.704	18.4% (inactive)	-0.449 (inactive)	-4.2e-05 (inactive)	–	inactive; toxic	9.74% (inactive)	–	–	0.00231 (inactive)
CCOC(=O)c1ccc(NCC(O)COc2ccccc2)cc1 (centres undefined)	–	–	-60.3% (inactive)	138	1.4	-0.621	-0.757	3.66% (inactive)	-0.343 (inactive)	-1.2e-05 (inactive)	–	inactive	3.53% (inactive)	–	–	0.00673 (inactive)
Cc1c(C(=O)O)sc(=S)n1-c1ccccc1	–	–	-33.5% (inactive)	141	0.701	-0.0654	0.165	20.8% (inactive)	-0.372 (inactive)	-3.1e-05 (inactive)	–	inactive	12.3% (inactive)	–	–	0.0076 (inactive)
